Assay outcomes deposited in PubChem BioAssay by National Center for Advancing Translational Sciences (NCATS).
Rows were chosen to be rich in hits. Some 9% of all compounds tested hit in one or more screens of this group.
ALDH1A1 block = ALDH1A1 (human) enzyme inhibition; P00352; Purified ALDH1A1, NADH fluorescence, propionaldehyde substrate; Potency, µM (doses to about 75.3 µM), hits mostly inhibitors; 7.3% of 220,000 active; active = well fitted inhibition curve with a large enough effect, not every such curve was filed as active; inconclusive = small, poorly fitted or top-dose-only effect, or another doubt; inactive = no such curve, though single readings can be large or run the other way
Target sequence (P00352 whole entry, looked up): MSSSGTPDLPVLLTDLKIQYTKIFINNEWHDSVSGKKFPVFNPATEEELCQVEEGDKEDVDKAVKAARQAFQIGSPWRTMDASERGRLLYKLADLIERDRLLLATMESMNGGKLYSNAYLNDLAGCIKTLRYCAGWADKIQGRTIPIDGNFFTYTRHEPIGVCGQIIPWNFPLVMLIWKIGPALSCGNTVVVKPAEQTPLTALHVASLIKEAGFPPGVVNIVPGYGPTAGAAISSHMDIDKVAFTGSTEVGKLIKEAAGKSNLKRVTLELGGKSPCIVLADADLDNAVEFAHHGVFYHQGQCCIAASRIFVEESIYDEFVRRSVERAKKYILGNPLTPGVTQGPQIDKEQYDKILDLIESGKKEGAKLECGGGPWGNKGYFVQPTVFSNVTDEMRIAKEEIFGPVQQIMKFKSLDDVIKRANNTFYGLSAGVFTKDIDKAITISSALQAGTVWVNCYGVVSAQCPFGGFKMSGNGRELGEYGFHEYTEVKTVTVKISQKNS
HttQ103 aggreg = reduces HttQ103-GFP aggregates in PC12 cells; PC12 HttQ103-GFP aggregates, Acumen cytometry, 40 h; AID 1688; 1.1% of 220,000 active; Potency, µM (series often up to 46.1 µM), usual class: inhibitors; note: nearly all actives have a fitted effect of over 60% in size
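Aggregates are detected as GFP objects 1–25 µm with signal 6 STDEV over background in lysates of induced PC12 cells. These carry Huntingtin exon 1 with 103 glutamines fused to GFP under an ecdysone promoter; compounds titrated.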
Luc counter = blocks Kinase-Glo luciferase, a counter-screen artifact; Kinase-Glo luciferase, ATP luminescence, 8 min; Potency, µM (series often up to 38.3 µM), hits mostly inhibitors; 0.28% of 200,000 active; AID 1379; note: nearly all actives have a fitted effect of over 60% in size
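Inhibition of Kinase-Glo luciferase light generation was assessed at 10 uM ATP in pH 7.2 imidazole buffer, with luminescence measured after eight minutes at ambient temperature.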
HTT cytoprotect = Huntington cell model cytoprotection by ATP luminescence; PC12 HTT-Q103 induced, cytoprotection, ATP luminescence, 40 h; Potency, µM (titrated, usually from 56.4 µM), actives largely listed as activators; 0.14% of 230,000 active; AID 1471; note: nearly all actives have a fitted effect of over 45% in size
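Huntington model: PC12 line, ecdysone-inducible HTTQ103 exon1–GFP, tebufenozide 100 nM. Test articles in a dose series. Endpoint luminescence from cellular ATP.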
HPGD block = HPGD (human) dehydrogenase inhibition | P15428 | purified HPGD, NADH fluorescence kinetic, PGE2 substrate | Potency, µM, hits mostly inhibitors | 4.3% of 150,000 active; active = well fitted inhibition curve with a large enough effect, not every such curve was filed as active; inconclusive = small, poorly fitted or top-dose-only effect, or another doubt; inactive = no such curve, though single readings can be large or run the other way
Target sequence (P15428 whole entry, looked up): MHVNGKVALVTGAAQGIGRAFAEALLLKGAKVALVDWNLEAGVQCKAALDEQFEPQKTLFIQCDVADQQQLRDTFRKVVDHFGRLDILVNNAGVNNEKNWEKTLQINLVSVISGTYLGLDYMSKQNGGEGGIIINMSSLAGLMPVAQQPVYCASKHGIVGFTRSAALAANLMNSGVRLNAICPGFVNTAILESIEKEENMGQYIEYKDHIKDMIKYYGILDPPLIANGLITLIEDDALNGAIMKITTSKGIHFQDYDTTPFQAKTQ
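NADH formation kinetics: reaction with 30 uM PGE2 and 1 mM NAD+ (final), 20 nM enzyme, Tris-HCl pH 8 with Tween 20, after 15 min compound preincubation at room temperature. Fluorescence change, last versus first of five reads.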
Lamin A splicing = changes lamin A minigene splicing in HeLa cells; HeLa LMNA splicing GFP/RFP minigene ratio, 48 h; Potency, µM (highest dose often 46.1 µM), actives largely listed as inhibitors; 0.01% of 200,000 active; AID 1487; active = well fitted inhibition curve with a large enough effect in the signal ratio, with a control signal flat, not every such curve was filed as active; inconclusive = small, poorly fitted or top-dose-only effect, or effect the other way, or a change in a side signal; the % refers to the signal ratio
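S3 HeLa stable clones carrying a lamin A-EGFP splicing minigene plus DsRed2 were seeded at 600 cells/well in Opti-MEM with 2% FBS, pin-dosed and incubated 48 h at 37°C. Acumen cytometry (488 nm) gave the GFP/RFP total-intensity ratio.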
Of the large screens only hits and unclear results are named; the others gave an inactive call. Unless noted, calls come from the whole dose curve; as a rule, active = well fitted curve in the direction sought with a large enough effect; inconclusive = small, poorly fitted or top-dose-only effect, or another doubt; inactive = no such curve, though single readings can be large; an effect the other way counts as inactive or inconclusive.

COc1cc(/C=C(\NC(C)=O)C(=O)Nc2ccccc2C)ccc1OC(C)=O	ALDH1A1 block 28µM
CN(C)NC1=CC(=[N+]2CCCC2)CC(C)(C)C1	none (no result: HPGD block, Lamin A splicing)
COc1cc2c(C(=O)Nc3ccc4c(c3)OCO4)cn(CC(C)C)c(=O)c2cc1OC	ALDH1A1 block inconclusive
O=C(c1cccnc1)N1CCN(Cc2cccc(Br)c2)CC1	ALDH1A1 block 10µM, HttQ103 aggreg inconclusive, HTT cytoprotect inconclusive
O=C(N/N=C/c1ccncc1)c1ccccc1	none
CCOC(=O)C1CCN(C(=O)c2ccc(N(C)S(C)(=O)=O)cc2)CC1	none
COc1ccc(CC(=O)O/N=C(\N)Cc2cccc3ccccc23)cc1	ALDH1A1 block inconclusive
CSC1=N/C(=C\c2cccc(Cl)c2)C(=O)N1N(C)C	none (no result: Luc counter, HPGD block, Lamin A splicing)
Nc1c(C(=O)Nc2cccc(F)c2)nnn1-c1cccc(C(F)(F)F)c1	Lamin A splicing inconclusive (no result: HPGD block)
Cc1ncoc1C(=O)N1CCCC(C(=O)c2cccc(OC(C)C)c2)C1 (stereo not given)	ALDH1A1 block 25µM (no result: HPGD block, Lamin A splicing)
Cc1ccc(C(=O)c2cc([N+](=O)[O-])ccc2N2CCCCC2)cc1	ALDH1A1 block 20µM, Lamin A splicing inconclusive
CC(C)OC(=O)c1c(NS(=O)(=O)c2ccccc2)sc2c1CCCC2	ALDH1A1 block inconclusive, HttQ103 aggreg inconclusive, Lamin A splicing inconclusive
Cc1noc(C)c1CSc1ccccc1C(=O)Nc1nccs1	ALDH1A1 block 19µM, Lamin A splicing inconclusive
CC1=C(/C=C/C(C)=C/C=C/C(C)=C\C=O)C(C)(C)CCC1	ALDH1A1 block inconclusive (no result: HttQ103 aggreg, Luc counter, Lamin A splicing)
CCCCc1cc(=O)oc2cc(OCC(=O)N3CCc4ccccc43)ccc12	ALDH1A1 block inconclusive, HPGD block inconclusive
C[C@@H]1C[C@](C)(C(=O)c2ccc3ccccc3c2)C=C1c1ccc2ccccc2c1	HTT cytoprotect inconclusive (no result: HttQ103 aggreg, Lamin A splicing)
C=CCc1ccc2oc(C(=O)OCC)cc(=O)c2c1O	none (no result: Luc counter, HPGD block)
CC(C)N1C(=O)S/C(=C/c2ccc3c(c2)n(C)c(=O)n3C)C1=O	ALDH1A1 block 8.9µM, HPGD block inconclusive, Lamin A splicing inconclusive
Nc1ccc(/C=C/C(=O)c2cccs2)cc1	none (no result: HPGD block, Lamin A splicing)
COc1ccc(C(=O)N/N=C\c2coc3ccccc3c2=O)cc1	ALDH1A1 block 3.5µM (no result: Luc counter, HPGD block, Lamin A splicing)
COCCNC(=O)c1ccc2c(c1)nc(C)n2-c1cccc(F)c1	HPGD block 7.08µM
O=C(/C=C/Nc1ccccc1Br)c1ccccn1	Luc counter 13µM, Lamin A splicing inconclusive
CCOC(=O)c1cccc(NC(=O)/C=C/c2ccc3c(c2)OCO3)c1	ALDH1A1 block inconclusive, Lamin A splicing inconclusive
NC(=NCCCCCCN=C(N)/N=C(\N)Nc1ccc(Cl)cc1)/N=C(\N)Nc1ccc(Cl)cc1	HttQ103 aggreg 14.1µM, Lamin A splicing inconclusive
O=C(Nc1ccc2c(c1)OCO2)C(c1ccc(Cl)cc1)N1CCN(C(=O)c2ccco2)CC1 (stereo not given)	none
Cc1cc(C)cc(NC(=O)c2ccc(CSc3nnnn3C)cc2)c1	Lamin A splicing inconclusive
CCN(CC)S(=O)(=O)c1cccc(C(=O)N/N=C/c2ccc(O)c(O)c2O)c1	ALDH1A1 block 8.9µM, HPGD block 25µM
CCOc1ccc(OCC)c(NC(=O)CSc2nc3c(c(=O)n(C)c(=O)n3C)n2C(C)C)c1	ALDH1A1 block 8.91µM, Lamin A splicing inconclusive (no result: Luc counter, HPGD block)
COc1cccc(NC(=O)COC(=O)CCCc2c[nH]c3ccccc23)c1	none
COc1ccc(C(=O)Nn2c(SCC(=O)NC3CCCCC3)nc3ccccc3c2=O)cc1	ALDH1A1 block inconclusive, Luc counter 14µM
Cc1noc(NS(=O)(=O)c2ccc(NC(=O)CSc3n[nH]c(-c4ccccc4)n3)cc2)c1C	HPGD block 4.5µM
COc1cccc(/C=C2\SC(=S)N(N3CCOCC3)C2=O)c1OC	ALDH1A1 block 14µM
CCOC(=O)COc1cccc2c(=O)n(CC(=O)N3CCCc4ccccc43)ccc12	ALDH1A1 block inconclusive
O=C(CSCc1c(Cl)cccc1Cl)Nc1nccs1	HPGD block 20µM
COCCNC(=O)c1cccc(Nc2nc(-c3ccccc3)c3cc(Cl)ccc3n2)c1	HttQ103 aggreg inconclusive, HTT cytoprotect inconclusive, HPGD block 28µM, Lamin A splicing inconclusive
COc1ccccc1CNC(=O)COC(=O)C1=COCCO1	none
COc1cccc(S(=O)(=O)Nc2ccc(C(=O)N3CCCCCC3)cc2)c1	ALDH1A1 block 22µM (no result: Luc counter, HPGD block, Lamin A splicing)
CC[C@@H]1CC(=O)N(SC[C@H](N)C(=O)O)C1=O	none (no result: HttQ103 aggreg, Lamin A splicing)
CCCCN(CC)Cc1c(O)ccc2c(-c3ccccc3)cc(=O)oc12	none (no result: ALDH1A1 block, Luc counter, HPGD block, Lamin A splicing)
COc1cc(C)c(C(C)C)cc1S(=O)(=O)N1CCOCC1	ALDH1A1 block 3.2µM
Cc1nn(C(C)(C)C)c(N)c1-c1ccccc1	HPGD block 28µM (no result: HTT cytoprotect)
Oc1ccc(/C=N/Nc2ccccc2)cc1	ALDH1A1 block 20µM (no result: HPGD block)
COC(=O)c1ccccc1NC(=O)C1CCC(=O)N1S(=O)(=O)c1ccc(C)cc1 (stereo not given)	none
O=C(Nc1ccc([N+](=O)[O-])cc1)c1cc(-c2ccccn2)nc2c(Cl)cccc12	Lamin A splicing inconclusive (no result: HPGD block)
O=C(c1cccc(Oc2ccc([N+](=O)[O-])cc2Cl)c1)N1CCCCC1	ALDH1A1 block inconclusive (no result: HTT cytoprotect, HPGD block, Lamin A splicing)
CCOc1ccc(OCC)c(Nc2cc(C)nc3nc(C)nn23)c1	HPGD block 0.5µM
CN1C(=O)OC2(C)CCc3ccccc3C12C (stereo not given)	ALDH1A1 block 32µM (no result: Luc counter, HPGD block)
O=[N+]([O-])c1ccc(Sc2nnnn2-c2ccccc2)nc1	ALDH1A1 block 22µM, HttQ103 aggreg inconclusive (no result: HPGD block, Lamin A splicing)
COc1ccc(C(=O)COC(=O)c2cccnc2Cl)c(OC)c1	none (no result: HPGD block)
CN(C)CCNC(=O)c1ccc(-c2nn(C)c(=O)c3ccccc23)cc1	HPGD block 20µM
O=C(NCC1CCCO1)c1ccc2c(c1)C(=O)N(C1CCCCC1)C2=O (stereo not given)	ALDH1A1 block 8.9µM
COC(=O)C1=C(C)Nc2ccc(C)cc2S1	none
COc1ccc(CCNC(=O)C2CCN(C(=O)c3cccs3)CC2)cc1	ALDH1A1 block 0.4µM, Lamin A splicing inconclusive (no result: HPGD block)
